Compound activity as filed in PubChem.
Shown are actives, neighbours in structure and some others; about 13% of the full set was active somewhere.
Pf growth 96h: inhibits malaria parasite growth, 96 h | AID 504834 | actives 6.9% (n = 320,000) | Potency, µM (titrated, usually from 28.7 µM), most hits filed as inhibitors | P. falciparum luciferase reporter growth, 96 h
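Erythrocytes infected with luciferase-expressing P. falciparum were dispensed at 2% hematocrit and 0.05% parasitemia (final), then incubated with compounds 96 hours at 37 C in 5% CO2. Luminescence after detection reagent addition reported growth.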
HCMV antiviral: blocks human cytomegalovirus replication; HFF cells, HCMV-luciferase reporter, 72 h; stronger effect = lower value; activity change, negative = inhibition, % at 57.5 µM; actives 4.5% (n = 410,000); in the data active means activity change below about -60%; inconclusive means no clear call, values can overlap the other calls; inactive means above about -39%
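Two compound doses tested in HFFs infected with HCMV-luciferase, MOI 1 PFU/cell, 72 h at 37C. Lysate luminescence read with OneGlo; data normalized against buffer-only and 10uM Salinomycin inhibitor controls.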
HCV inhibitor: blocks hepatitis C virus; Potency, µM (titrated, usually from 41.8 µM), actives largely listed as inhibitors; AID 651820; Huh7.5.1 HCVcc-Cre infection, luciferase reporter, 44 h; actives 3.4% (n = 340,000)
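HCVcc-Cre virus at an moi near 0.5 was added right after compound to cells cultured 4 h from seeding (1,000 cells/well). Luciferase activity was determined 44 h later, 15 min after substrate addition at RT.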
Pf growth 48h: inhibits P. falciparum growth in the first generation, 48 h; P. falciparum luciferase growth in erythrocytes, 48 h; Potency, µM (top dose mostly 28.7 µM), most hits filed as inhibitors; actives 5.9% (n = 310,000)
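Luciferase-expressing parasites in RBCs, 2% Hct / 0.1% parasitemia final; RPMI 1640 + 0.5% Albumax; 37 C, 5% CO2, one generation; luminescence read-out, lower signal = inhibition.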
Of the large screens only hits and unclear results are named; the others gave an inactive call; ! = not confirmed by another sample. Unless noted, the call rests on the fitted dose curve; in most records, active means well fitted inhibition curve with a large enough effect; inconclusive means small, poorly fitted or top-dose-only effect, or another doubt; inactive means no such curve, though single readings can be large or run the other way.

O=C(Nc1ccc2c(c1)OCCO2)c1cc(-c2ccccn2)nc2ccc(Br)cc12	Pf growth 96h inconclusive, HCMV antiviral -94
Nc1nc2c(s1)C(=O)CC(c1ccccc1)C2 (configuration not stated)	none (no result: Pf growth 96h, Pf growth 48h)
Cc1cccc(-n2ncc(C(=O)N3CCN(Cc4ccccc4)CC3)c2C2CCN(C(=O)OC(C)(C)C)CC2)c1	none (no result: Pf growth 96h, HCV inhibitor, Pf growth 48h)
O=C(Nc1ccc(Cl)cc1)Nc1nnc(CSCc2ccccc2)s1	HCMV antiviral -70, Pf growth 48h inconclusive
Cc1noc(C)c1COC(=O)c1cccc(S(=O)(=O)N2CCOCC2)c1	HCV inhibitor inconclusive, Pf growth 48h inconclusive
Oc1ccccc1C(Nc1nccs1)c1ccc2cccnc2c1O (configuration not stated)	Pf growth 96h 2.6µM, HCMV antiviral -93, HCV inhibitor 4.5µM, Pf growth 48h 1.9µM
COC(=O)CSc1ncc2c(n1)-c1ccccc1N(Cc1ccccc1C)S2(=O)=O	none (no result: Pf growth 96h, HCV inhibitor, Pf growth 48h)
COc1ccc(C(=O)CN2C(=O)NC3(CCc4ccccc43)C2=O)cc1 (configuration not stated)	none
CCC(=O)Nc1ccc(S(=O)(=O)Nc2c(C)nc3nc[nH]n3c2=O)cc1	Pf growth 96h 10.4µM
O=C(N/N=C/c1ccc([N+](=O)[O-])s1)c1cccc(Br)c1	Pf growth 96h 4.1µM, HCMV antiviral -69, HCV inhibitor inconclusive, Pf growth 48h 4.1µM
Cc1ccc(-c2nc(CN(C)Cc3cccc4cnccc34)c(C)o2)s1	Pf growth 96h 13µM, HCMV antiviral -67, HCV inhibitor inconclusive, Pf growth 48h inconclusive
CCN(C(=O)CC(C)C)c1nnc(Cn2nnc3ccccc32)s1	HCV inhibitor 13µM
Fc1ccc(-n2cc(CNCCc3ccccn3)c(-c3ccccc3Cl)n2)cc1	Pf growth 48h 8.28µM
N#Cc1ccc(Oc2ccc(-c3nc4ccccc4nc3-c3ccccc3)cc2)cc1C#N	Pf growth 96h 3.7µM
CCOC(=O)N1CCN(c2ncnc3c2[nH]c2ccc(OC)cc23)CC1	Pf growth 96h inconclusive, HCMV antiviral inconclusive, Pf growth 48h inconclusive
CC(C)N(Cc1ccccc1)C(=O)Cn1ncc2c([nH]c3ccccc32)c1=O	none (no result: Pf growth 96h, HCV inhibitor, Pf growth 48h)
Cc1ccc(Cl)cc1N1CCN(C(=O)c2cc3c(=O)[nH]c4ccccc4c3n2C)CC1	Pf growth 96h 9.3µM, HCMV antiviral -95, HCV inhibitor 8.9µM!, Pf growth 48h inconclusive
N#Cc1cn(Cc2cccc(Cl)c2)c2ccccc12	HCV inhibitor inconclusive, Pf growth 48h 9.3µM
Cc1ccc(O)c(NC(=S)NC(=O)/C=C/c2ccco2)c1	none
O=C(/C=C/c1cn(CC(O)CN2CCCCCC2)c2ccccc12)c1cccs1 (configuration not stated)	HCV inhibitor inconclusive, Pf growth 48h 11.7µM
CCOCCCNC(=O)/C(C#N)=C/c1ccc([N+](=O)[O-])o1	HCMV antiviral -99, HCV inhibitor inconclusive
CCn1c2ccccc2c2nnc(SCCCn3c(=O)[nH]c4ccccc43)nc21	Pf growth 96h 2.33µM, HCV inhibitor inconclusive, Pf growth 48h 7.38µM (no result: HCMV antiviral)
O=C1CN(/N=C/c2ccc([N+](=O)[O-])o2)C(=O)N1	Pf growth 96h 4.1µM, HCV inhibitor 25µM, Pf growth 48h 13µM
CCC(C)c1ccccc1NC(=O)c1cc2cccc([N+](=O)[O-])c2[nH]1 (configuration not stated)	Pf growth 96h 2.9µM, HCMV antiviral inconclusive, HCV inhibitor inconclusive, Pf growth 48h inconclusive
CCOC(=O)c1cc(OC(=O)c2cc(OC)c(OC)c(OC)c2)n(-c2ccccc2)n1	none (no result: Pf growth 96h, HCV inhibitor, Pf growth 48h)
COc1ccc(OC)c(CNS(=O)(=O)c2ccccc2Br)c1	none (no result: Pf growth 96h, HCV inhibitor, Pf growth 48h)
O=C(Cn1cnc2cc([N+](=O)[O-])ccc2c1=O)N1CCN(S(=O)(=O)c2ccccc2)CC1	none (no result: Pf growth 96h, Pf growth 48h)
O=C(NNC(=O)c1ccc(NC(=O)c2ccccc2)cc1)Nc1ccccc1	Pf growth 96h inconclusive, HCMV antiviral -62
O=C(CCCCn1c(=O)c2ccccc2n(CC(=O)NC2CCCC2)c1=O)NC1CCCC1	Pf growth 48h inconclusive
CC(=O)c1ccc(-c2cccc([C@H]3[C@@H]4C=CC[C@@H](C)[C@@H]4C(=O)N3Cc3ccccc3)c2)cc1	HCV inhibitor 11µM (no result: Pf growth 96h, Pf growth 48h)
COc1ccc(N2C(=O)C(CC(=O)Nc3ccc(F)cc3)N(Cc3ccc4c(c3)OCO4)C2=O)cc1 (configuration not stated)	none (no result: Pf growth 96h, HCV inhibitor, Pf growth 48h)
CCOC(=O)c1ccc(N2CCCCC2)c(NS(=O)(=O)c2cccc(C(F)(F)F)c2)c1	Pf growth 96h 9.3µM, HCMV antiviral -65, Pf growth 48h 10µM
CCOC(=O)C1CCN(c2cc3c(cc2NC(=O)c2ccc(Cl)cc2)n(C)c(=O)n3C)CC1	none (no result: Pf growth 96h, HCV inhibitor, Pf growth 48h)
CCCn1c(CCC(=O)Nc2ccc(C)c(Cl)c2)nc2cccnc21	none (no result: Pf growth 96h, HCV inhibitor, Pf growth 48h)
CCOc1ccccc1CNc1nc2nc(C)cc(C)n2n1	none (no result: Pf growth 96h, HCV inhibitor, Pf growth 48h)
CCOc1ccc2nc(NC(=O)CSc3nc4cccnc4n3C)sc2c1	HCV inhibitor inconclusive
CCOc1ccc(-n2ccnc(SCC(=O)Nc3ccc(OC)cc3OC)c2=O)cc1	Pf growth 96h inconclusive, HCV inhibitor 8.9µM, Pf growth 48h inconclusive
Cc1ccc(C)n1-c1sc2c(c1C#N)CCCC2	Pf growth 96h inconclusive
Cn1c(SCC(=O)N2CCOCC2)nnc1-c1ccncc1	HCMV antiviral inconclusive
COCCNc1nc(SCc2ccccc2)nc2sc3c(c12)CCC3	Pf growth 96h inconclusive, HCV inhibitor inconclusive, Pf growth 48h inconclusive
Oc1c(C(Nc2ccccn2)c2ccccn2)ccc2cccnc12 (configuration not stated)	HCMV antiviral -85, HCV inhibitor inconclusive, Pf growth 48h 2.9µM (no result: Pf growth 96h)
Cc1cccc(-c2cc(C(=O)Nc3ccc4c(c3)OCCO4)c3ccccc3n2)c1	Pf growth 96h 12µM, HCV inhibitor inconclusive, Pf growth 48h inconclusive
Cc1ccc(CSc2nnc3ccc(-c4ccncc4)nn23)cc1	Pf growth 96h inconclusive, HCMV antiviral -60, Pf growth 48h inconclusive
Cc1ccc(O)c(-c2cc(-c3cccc(F)c3)n[nH]2)c1	HCV inhibitor 10µM, Pf growth 48h 8.3µM (no result: Pf growth 96h)
CCCCNCCOCCSc1ccc(Cl)cc1	HCV inhibitor 7.9µM, Pf growth 48h inconclusive
Cc1c(Cl)cccc1NC(=S)N=Nc1c(O)n(CN2CCOCC2)c2ccccc12	HCV inhibitor inconclusive, Pf growth 48h 3.7µM (no result: HCMV antiviral)
Cc1nc(SCC(=O)Nc2ccccc2C)cc(-c2ccccc2)n1	none (no result: Pf growth 96h, HCV inhibitor, Pf growth 48h)
Cc1nnsc1C(=O)N1CCCC(N2CCN(c3cccc(C(F)(F)F)c3)CC2)C1 (configuration not stated)	Pf growth 96h inconclusive, HCMV antiviral -61, Pf growth 48h 13µM
O=[N+]([O-])c1ccc(/C=N/Nc2nc(NCc3ccccc3)nc(N3CCOCC3)n2)cc1	Pf growth 48h 13µM
COc1ccc(C(NC(=O)CN2C(=O)NC3(CCc4ccccc43)C2=O)c2ccc(OC)cc2)cc1 (configuration not stated)	Pf growth 96h inconclusive, HCV inhibitor inconclusive, Pf growth 48h 10µM
CCN1CCN(CCNC(=O)c2ccc3c(c2)N(Cc2cccc(Cl)c2)C(=O)c2ccccc2S3=O)CC1 (configuration not stated)	Pf growth 96h inconclusive, HCMV antiviral -72.8, HCV inhibitor inconclusive, Pf growth 48h 11.7µM
CCCCNS(=O)(=O)c1ccc2nc(SCC(=O)Nc3cccc(F)c3)[nH]c2c1	none
